B1: d8r1_design_ppi_592_dldesign_0_cycle1_af2pred (protein)
chain: GDAEDAVRAAENALKSAENYLAKADTLEQAQKAINAAKGAREFIKYAAKLGADPATVAALEKKANAVEEAAKAKAKALA
B2: d8r1_design_ppi_996_dldesign_0_cycle1_af2pred (protein)
chain: SASDIKAAQKAAAAVLRVAAERFPEVAAVAEPAAETAYNGDAETAIKAILEAAEAIRAAAARLPGGAELRAYADALENIAALLKRLAA
B3: d8r1_design_ppi_1381_dldesign_0_cycle1_af2pred (protein)
chain: AAARQELVDRALAALDAARAASPEEAVAIAPKAYGLAVMVGEDPRVQAALEAAAAANPAAAPILNEALALARATAAAQAAARAAA
B4: d8r1_design_ppi_482_dldesign_0_cycle1_af2pred (protein)
chain: SESEEWIKEITDAANQAVALAKAGKTAEAYALLDATAAKAAAKSPSRGALAKGVADAMRVYIDKYAAKKA
B5: d8r1_design_ppi_1102_dldesign_0_cycle1_af2pred (protein)
chain: DAVREAGVAAAQAIKVALDEGDKELANAVSEAARAAVADPALAPLVKEGAELIIDPEKREQGRELVEKAVAAYKAAQ
B6: d8r1_design_ppi_1481_dldesign_0_cycle1_af2pred (protein)
chain: SSDEDYAALVEGMALASQTYAQARALIAATGAAGGAQARALAQAAAAQLRAAGAKYPSRAAQYDALADGLVRTVTAAAA
B7: d8r1_design_ppi_700_dldesign_0_cycle1_af2pred (protein)
chain: EETKKKRDEYVKKAGEALLKADPTLTAQAAAIKDAAYNAGPAALMAAMAAAYKAAVAANPANAPYAAEAVNYAAKAAIYAKEA
B8: d8r1_design_ppi_323_dldesign_0_cycle1_af2pred (protein)
chain: SALEEAKRAIAEARELAAEAKARGPAAAPAAAIAANAIAGAELLVELGSYEAATAVARAGIRVARAYLAAV
B9: d8r1_design_ppi_43_dldesign_0_cycle1_af2pred (protein)
chain: EEALKKASEALSEAARLAIKNPAYLPAFAATGAAYGKVLEAYKKSPEEAKKAAKELLALYEKEVAAAKAAL
B10: d8r1_design_ppi_508_dldesign_0_cycle1_af2pred (protein)
chain: AGKEALAKAIAEVKELVTAAMLANQKSREEGIKTAKEQAEKAKKLAEEAKASPLAAEIVKVLQSGRDFLEKLAEMLKES
B11: d8r1_design_ppi_118_dldesign_0_cycle0_af2pred (protein)
chain: GLVSLLRAAKNTLESAIEAEDAEKAAKYLAGAAQLLEGAAKLDPRVEPAAKLAKEAAAAAKADIEKGKAKAKEALKAVEELLKEAEEE
B12: d8r1_design_ppi_345_dldesign_0_cycle1_af2pred (protein)
chain: ATAEATATKIKTGIEKMLKLSKELGKGALINAAAAAKASAKVMDKLLADPSITPAARAALTAARDEAEKAAKEAEAEAKKL
B13: d8r1_design_ppi_637_dldesign_0_cycle1_af2pred (protein)
chain: MTAEAAKAEVRARLEAAGERAAEAAKERGADYEAVLAAARSMAERAAADPDPEAALARGAEALAFLEALEKYYRE
B14: d8r1_design_ppi_674_dldesign_0_cycle1_af2pred (protein)
chain: SEEKINQAWIDTSKASELILAGEELSVTDPEKGAALIEKGRALAEEAAKAVPSKAEAILSTAEKTLEVAKARAAEVAA
B15: d8r1_design_ppi_1429_dldesign_0_cycle1_af2pred (protein)
chain: SSLKREEILRKTAEAMAEATLAKVRELAKEDPERARRALENMRALLALLGPVAAKIGEEAYARGLAIIAEIA
B16: d8r1_design_ppi_540_dldesign_0_cycle1_af2pred (protein)
chain: DKKTETILAGMEAASNAAALLKKDPAAGGAYLLAKAKEVGAAVGNAADIVPAAAAAAADPATAAARLREFVSIVVSSVTS
B17: d8r1_design_ppi_640_dldesign_0_cycle1_af2pred (protein)
chain: SEEEEKKYEELAKAGAAASKAGAVAAKHPDNPEIKKLADEAGKALSEAFTSDVETAKKLAEKVEALAKAAEALAA
B18: d8r1_design_ppi_897_dldesign_0_cycle1_af2pred (protein)
chain: NPEAKDAALVKIGEGASYVAAASGDTAVARTVFTTSYTGVQEGNLEAAAAAAVATVAAAVDAATAARVAALAAAAVAAYKA
B19: d8r1_design_ppi_412_dldesign_0_cycle1_af2pred (protein)
chain: AKAAQLRATSDLYALAYIAEKKVGKALADKLRAAAASGDPAAMLAAAEEAAKAIGEIGKRLYERLVAALA
B20: d8r1_design_ppi_400_dldesign_0_cycle0_af2pred (protein)
chain: SAELAAIKAAAENARAGAILLAKESKAETALKFNEAAKERLLKLAAATADAKAAKAVVEEEAKKAEEEIKKIGEE
B21: d8r1_design_ppi_416_dldesign_0_cycle0_af2pred (protein)
chain: SEEAARILAETLGTISAQTAAAKAAAAAGDVEAARAAAAAARAAAEEGAKRLEELGNKSGAEALRSIGAATAAHIKALAAKAAA
B22: d8r1_design_ppi_1038_dldesign_0_cycle1_af2pred (protein)
chain: SDKRLAKNTAEAILRRTKELAKKAAAATAEEAKALAAIAEKGAKSAEAVAKKSGDEETKKLAKEAKEAAKKAKE
B23: d8r1_design_ppi_1136_dldesign_0_cycle0_af2pred (protein)
chain: SAAAAARARTAAANAAALAKKMLEAGVSPENARALVEAAAARLTPEAGAALRAEGEALVAEYAARREAEAA
B24: d8r1_design_ppi_266_dldesign_0_cycle0_af2pred (protein)
chain: SKVEEAKERFEKVVEEAEKKVKEALAKAKTAEEALKASIEAIKEAASEIAKIYSEVGEEVADLAVEALARLSALTAEAKAAAAKKAAA
B25: d8r1_design_ppi_1136_dldesign_0_cycle1_af2pred (protein)
chain: AAEKEARDLAAADNAIALVKKMLEAGVSPENALATAEAAAALLSPAARARLLAAARAIVAAHEAAKAAAAA
B26: d8r1_design_ppi_700_dldesign_0_cycle0_af2pred (protein)
chain: SENKAKMEEHLAKAKEALLKGDPAAAPLAEAMAKAAKEEGPAALMAAAAAAYAAVVAADPSAAPLASQALAHAAKAAIYLGDS
B27: d8r1_design_ppi_87_dldesign_0_cycle1_af2pred (protein)
chain: SEEEFERRIAIAAEQLAAMDAALAAIKASGDAAEKQALLAQLRAAGEEMAKALGPAGAAIAEALLAQAEAALAA
B28: d8r1_design_ppi_994_dldesign_0_cycle1_af2pred (protein)
chain: GKVEELEKKFREELQAAADLIAELRKADPELGKLAAKALAYALANPELGRKLAEEVAAKSPLGAKAAAEILALIETREELLKAEKEA
B29: d8r1_design_ppi_1339_dldesign_0_cycle0_af2pred (protein)
chain: DEAWLAEIKALVSAAVAAAREGDVAALAAAQAAAAALAAAAPASVKPAAANATAGIATLLELTKERLEEKA
B30: d8r1_design_ppi_753_dldesign_0_cycle1_af2pred (protein)
chain: NAAAKAALAAAKAAVEGASLLVEVAEKEGSKGMLEAAKRVAEEAIAAAEKAAKLGATEEAAKLKAQAKEVKKRAEKLE
B31: d8r1_design_ppi_1124_dldesign_0_cycle1_af2pred (protein)
chain: STATAAANAAAFSSKGAAVVGDKFAPSVESVLERVVELDPAAGLAAAEAVAAAAAAHPAVRAVAEAVAARARAAL
B32: d8r1_design_ppi_419_dldesign_0_cycle1_af2pred (protein)
chain: SALEEKAKEAIEKMEKAAEELKKAAAELKKLDPEAGAAAEAALEAHLAILELAKKFSTKVTLNVAEAMTRGLERALKEAKARIAALK
B33: d8r1_design_ppi_536_dldesign_0_cycle0_af2pred (protein)
chain: SKDEEIAKLLLKTAEAARKDAKKALELAKELKKLGNKNQGGAIVTLLQAAVENKGAAGKSALAGAVKLAEAKAEDLLAK
B34: d8r1_design_ppi_753_dldesign_0_cycle0_af2pred (protein)
chain: SAEAQAALAGARAAVAGAELLVEVAEETGSQGALRAAKRAAEAAEEAARKAAELGAEEEARELEERAREVRERAEKLE
B35: d8r1_design_ppi_882_dldesign_0_cycle1_af2pred (protein)
chain: MTPEEAAAEARRIGDGAAAAIAASTDVATAKAIYDRAVTELTALAAAFPEVAHVASAELVKVAKAYIAKGDAL
B36: d8r1_design_ppi_1265_dldesign_0_cycle0_af2pred (protein)
chain: SETEEGAKALIRAAANAAKYLAKKYGELAKKLAELVKKALEAGPEEAVKYLEEAAALAKEAGQKTGGTKAFAALQATLKKAAELKKK
B37: d8r1_design_ppi_47_dldesign_0_cycle1_af2pred (protein)
chain: GQAALDAAAKRLDELTKEAEKASPNTGKAVEAIRDGSIRVATALFAAGDAARGRAALENGVAASEKLVEATKS
B38: d8r1_design_ppi_1493_dldesign_0_cycle1_af2pred (protein)
chain: AAESEALRQQAIDLAQKAAEIAADDENAEEVKARIDAAIAHLQAGDYAAAAADLLAAAKLASPEARGYILKALLKAMEAA
B39: d8r1_design_ppi_882_dldesign_0_cycle0_af2pred (protein)
chain: MTPEEAAAAARAIGAAAAAAIAASTDLATAGALADAAFRALVALAAAFPEVAPVASAEMAAVAKAFIAKGDAL

Values without a mark were called inactive. No rule for the calls is given here.

This assay deals with PDL1, Q9NZQ7.
PDL1, Q9NZQ7, sequence (Q9NZQ7 whole entry): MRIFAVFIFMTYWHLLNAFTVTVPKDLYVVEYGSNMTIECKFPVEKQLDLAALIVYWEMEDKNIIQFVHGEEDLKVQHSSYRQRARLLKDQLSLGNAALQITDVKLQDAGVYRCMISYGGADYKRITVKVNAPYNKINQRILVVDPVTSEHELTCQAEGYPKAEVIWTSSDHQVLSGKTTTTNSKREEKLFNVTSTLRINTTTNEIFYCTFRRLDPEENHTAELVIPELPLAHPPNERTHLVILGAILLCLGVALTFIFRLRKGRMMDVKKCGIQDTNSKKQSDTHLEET
On to B1, for which the “binding in a display sort” value was “not found”.
B2: the “binding in a display sort” value is “not found”.
Then B3, with “not found”; and B4, with “binds (active)”; and B5, with “not found”.
Turning to B6, the “binding in a display sort” value was “binds (active)”.
B7: the “binding in a display sort” value was “not found”.
As to B8, the “binding in a display sort” value was “not found”.
Then B9, with “not found”; and B10, with “not found”.
In the case of B11, the “binding in a display sort” value was “not found”.
For the molecule B12, the “binding in a display sort” value is “not found”.
Then B13, with “not found”.
As for B14, the “binding in a display sort” value is “not found”.
The result for B15 reads “not found”; that for B16, “not found”.
For the molecule B17, the “binding in a display sort” value was “not found”.
The result for B18 reads “not found”.
The result for B19 reads “not found”.
The result for B20 reads “not found”.
Regarding B21, the “binding in a display sort” value was “binds (active)”.
The result for B22 reads “not found”; that for B23, “binds (active)”.
As to B24, the “binding in a display sort” value is “not found”.
As for B25, the “binding in a display sort” value is “not found”.
Regarding B26, the “binding in a display sort” value was “not found”.
Then B27, with “not found”; and B28, with “not found”; and B29, with “not found”.
Then B30, with “not found”; and B31, with “not found”; and B32, with “not found”.
Then B33, with “not found”.
B34: the “binding in a display sort” value was “not found”.
Then B35, with “not found”.
Then B36, with “not found”; and B37, with “not found”.
Then B38, with “binds (active)”; and B39, with “not found”.
